Screening data (PubChem BioAssay)
The list is not random: actives were taken first. Their share in the collection is about 12%.
Sm TGR block: qHTS Assay for the Inhibitors of Schistosoma Mansoni Peroxiredoxins | purified TGR, DTNB reduction, TNB absorbance 405 nm | Potency, µM (series often up to 114 µM), for the others: at the top dose activity change, negative = inhibition, most hits filed as inhibitors | 360,000 compounds, 3% hits; note: % is set by controls: 0 for no effect and ±100 for the full control effect; nearly all actives have a fitted effect of over 60% in size
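First, TGR (20 nM dispensed) and NADPH were mixed with compound. Second, a 15 min room-temperature incubation followed. Third, further NADPH and then DTNB were added to start the reaction. Finally, TNB absorbance was monitored kinetically.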
SARS PLpro yeast: qHTS of Yeast-based Assay for SARS-CoV PLP; S. cerevisiae expressing SARS-CoV PLpro, growth rescue; Potency, µM (titrated, usually from 32.9 µM), for the others: top-dose activity, positive = growth rescue, most hits filed as activators; 330,000 compounds, 0.19% hits; AID 485353, 2010; calls by dose curve; note: 0% is about no effect; nearly all actives have a fitted effect of over 55% in size
Pf growth 48h: Primary qHTS for delayed death inhibitors of the malarial parasite plastid, 48 hour incubation | P. falciparum luciferase growth in erythrocytes, 48 h | Potency, µM (titrated, usually from 28.7 µM), for inactives: at the highest dose activity change, negative = inhibition, most hits filed as inhibitors | 310,000 compounds, 5.9% hits; note: % is set by controls: 0 for no effect and ±100 for the full control effect
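Luciferase-expressing parasites in RBCs, 2% Hct / 0.1% parasitemia final; RPMI 1640 + 0.5% Albumax; 37 C, 5% CO2, one generation; luminescence read-out, lower signal = inhibition.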
Pf growth 96h: Primary qHTS for delayed death inhibitors of the malarial parasite plastid, 96 hour incubation; P. falciparum luciferase reporter growth, 96 h; Potency, µM (doses to about 28.7 µM), for inactives: at the highest dose activity change, negative = inhibition, usual class: inhibitors; 320,000 compounds, 6.9% hits; AID 504834, 2011; note: % is set by controls: 0 for no effect and ±100 for the full control effect
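Compounds incubated with erythrocytes infected by luciferase-expressing P. falciparum (2% hematocrit, 0.05% parasitemia final) for 96 hours, 37 C in 5% CO2. Growth inhibition scored as decreased luciferase luminescence.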
* hit, by the source's call; ? = inconclusive; · = not tested or not shown; [ ] = another dose, or the depositor's remark. Unless noted, calls come from the whole dose curve; as a rule, active = well fitted curve in the direction sought with a large enough effect; inconclusive = small, poorly fitted or top-dose-only effect, or another doubt; inactive = no such curve, though single readings can be large; an effect the other way counts as inactive or inconclusive. Potency is the fitted concentration of half-maximal effect.

SMILES	Sm TGR block	SARS PLpro yeast	Pf growth 48h	Pf growth 96h
C=C1C2(C(=O)Nc3nccs3)CCC(C2)C1(C)C (centres undefined)	-17%	?	1.2µM*	·
Cc1ccc(-c2ocnc2C(=O)Nc2ccccc2NC(=O)c2ccccn2)cc1	9%	-13%	2.1µM*	18%
COc1ccc(Nc2nc(N3CCCCC3)c3ccccc3n2)cc1	4%	-15%	7.4µM*	4.7µM*
CCC(C)C(=O)Nc1nnc(CCc2ccccc2)s1 (centres undefined)	13%	1%	38%	63%
c1ccc(CNc2nc(-c3ccccc3)nc3ccccc23)cc1	3%	-15%	?	-91%
Cc1oc(-c2ccc(Cl)cc2)nc1CS(=O)CC(=O)N1CCC2(CC1)OCCO2 (centres undefined)	20µM*	6%	15%	16%
CCC(=O)N1CCc2cc(CNS(=O)(=O)c3ccc(Cl)s3)ccc21	-2%	·	·	·
COc1ccc(Cl)cc1N(CC(=O)NCCSc1ccccn1)S(=O)(=O)c1ccccc1	-6%	-6%	-17%	1.7µM*
CCCC(=O)OCCNc1cc(Sc2nc3ccccc3[nH]2)c2nonc2c1[N+](=O)[O-]	0.5µM*	-8%	?	123%
O=C1CC(N2CCN(c3ccc(C(=O)c4ccc(F)cc4)cc3)CC2)C(=O)N1 (centres undefined)	-3%	-4%	31%	·
Fc1ccc(C(c2nnc(-c3ccccc3)o2)N2CCN(c3ccccc3)CC2)c(Cl)c1 (centres undefined)	2%	·	·	·
COc1ccc(CCNC(=O)Cn2cc(C(F)(F)F)cc(Cl)c2=O)cc1	-2%	1%	-2%	21%
CC1(C)O[C@@H]2[C@H](O1)[C@@H](COS(=O)(=O)O)O[C@H]2n1cc(Br)c(=O)[nH]c1=O	·	4%	·	·
Cc1ccc(/C=C/C(=O)N2CCc3ccccc32)o1	45µM*	-19%	165%	5%
COc1ccc(CCNC(=O)CNC(=O)Cn2cnc3sc(C)c(C)c3c2=O)cc1OC	2%	0%	1%	?
N=c1ccn(Cc2ccc(Cl)cc2)cc1	0%	-2%	1.9µM*	7%
CC(NCc1ccc(-c2ccccc2)cc1)C(O)c1ccccc1 (centres undefined)	-23%	-32%	2.9µM*	2.3µM*
COc1cc(OC)c(NC(=O)c2noc3c2CSc2ccccc2-3)cc1Cl	2.5µM*	·	·	·
CN(C)C(=O)CSc1nc2ccccc2n1Cc1ccccc1	-3%	6%	1%	?
O=C(CCn1c(=O)c2ccccc2n(Cc2ccccc2)c1=O)NC1CCN(Cc2ccccc2)CC1	-8%	-6%	?	8.3µM*
Cn1c(/C=N/c2nc3ccccc3[nH]2)nc2ccccc21	-10%	4%	13%	·
COc1ccccc1CNC(=O)c1ccc(NC2=NC3CS(=O)(=O)CC3S2)cc1 (centres undefined)	6%	-8%	14%	12µM*
COc1cc2c(cc1OC)CN(Cc1cc(=O)oc3cc(C)c(Cl)cc13)CC2	-5%	6%	9.3µM*	?
Cc1ccn2c(C(=O)CSc3ccccc3Cl)c(C)nc2c1	-5%	-2%	3.7µM*	?
Cc1cccc(C(=O)Nc2ccc(C(=O)OCc3cc(=O)n4nc(C5CC5)sc4n3)cc2)c1	-1%	·	·	·
SMILES	Sm TGR block	SARS PLpro yeast	Pf growth 48h	Pf growth 96h
Cc1ccc2c(c1)N(C(=O)CCC(=O)N1CCC(C(N)=O)CC1)CCO2	12%	-4%	-3%	19%
CN1CCN(C(=O)C2CCCCC2)CC1	·	·	-6%	-2%
COC(=O)C1=C(c2ccc(F)cc2OCc2ccccc2)C[C@@H]2CC[C@H]1N2C(=O)NCCNC(C)=O	-20%	-4%	?	?
Cc1ccc(NC(=O)C2CCC(CNS(=O)(=O)c3cccs3)CC2)cc1C (centres undefined)	6%	·	·	·
CCN(CC)CCOC(=O)c1ccc(NC(=O)CCCN2C(=O)/C(=C\c3cccs3)SC2=S)cc1	0%	1%	2.3µM*	4.1µM*
C/C(=N\NC(=O)c1ccccc1)C1C2C=CC(C2)C1(C)C (centres undefined)	-2%	-1%	49%	?
CCOCCCn1c(C)nc2c(c1=O)c1nc3ccccc3nc1n2CCC1=CCCCC1	-4%	?	?	2.6µM*
Cc1nnc(SCC(=O)NC2CCCCCC2)n1N	6%	-1%	?	-3%
CCOC(=O)N1CCc2c(sc3ncn(C)c(=O)c23)C1	17%	-6%	-4%	?
OC(CNCc1ccco1)Cn1c2ccccc2c2ccccc21 (centres undefined)	-7%	1%	2.3µM*	5%
Cc1ccc(S(=O)(=O)N2CCN(c3ccccc3)CC2)cc1C(N)=O	58%	0%	-19%[5.75 µM]	13µM*
Cc1ccc(CNC(=O)c2ccc(C)c(S(=O)(=O)N3CCCCC3)c2)cc1	-6%	3%	?	?
COc1ccc(OC)c(-c2noc(CSc3nnc(Cc4ccccc4)n3-c3cccc(C)c3)n2)c1	-4%	·	·	·
CC(C)Cn1cc(C(=O)NC2CCN(Cc3ccccc3)CC2)c2c3ccccc3n(C)c2c1=O	-16%	3%	2.6µM*	?
CCOc1ccc2ccccc2c1CNCCc1ccc(S(N)(=O)=O)cc1	0%	5%	12µM*	?
COc1cccc(C2Nc3ccccc3NC3=C2C(=O)CC(C)(C)C3)c1 (centres undefined)	8%	-4%	-12%	2%
CN(CC(=O)Nc1cccc(F)c1)C(=O)CC1CC2CCC1C2 (centres undefined)	-25%	-3%	?	?
Cc1ccc(N2CN(CCc3ccccc3)CNC2=S)cc1	-4%	0%	9.3µM*	?
Cc1ccc(S(=O)(=O)N(CC(=O)NCCC2=CCCCC2)Cc2ccccc2F)cc1	-19%	-18%	?	12µM*
C=CC[N+]1(CC#CCOC(c2ccccc2)c2ccccc2)CCOCC1	3%	-2%	?	2.6µM*
CC(C)CC(c1nnnn1CCc1ccccc1)N1CCC(C(N)=O)CC1 (centres undefined)	-2%	12%	19%	9.3µM*
COc1ccc(OC)c(C(C(=O)NC2CCCCC2)N(C(=O)c2ccccn2)c2cccnc2)c1 (centres undefined)	14%	-1%	-9%	2%
CCCNC(=O)N1CCN(C(c2ccccc2)c2ccccc2)CC1	9%	-2%	?	303%
CCCCNc1c2c(nc3c(-c4ccccc4)c(C)nn13)CCC2	0%	12%	·	9.3µM*
